Screens as filed in PubChem BioAssay.
The list is not random: actives were taken first. Their share in the collection is about 4.5%.
GRK2 aptamer HTS: inhibitors of human GRK2 displacing RNA aptamer; inhibition of aptamer binding, % at 10 µM; 0.59% of 330,000 active; bead flow cytometry, FAM-aptamer displacement from GRK2; P25098;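 active means inhibition of aptamer binding above 40%, roughly 3 SD of noise, on plates passing a quality check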;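 further: median bead fluorescence of bound FAM aptamer so fluorescent compounds give negative values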
Target sequence (P25098 whole entry, looked up): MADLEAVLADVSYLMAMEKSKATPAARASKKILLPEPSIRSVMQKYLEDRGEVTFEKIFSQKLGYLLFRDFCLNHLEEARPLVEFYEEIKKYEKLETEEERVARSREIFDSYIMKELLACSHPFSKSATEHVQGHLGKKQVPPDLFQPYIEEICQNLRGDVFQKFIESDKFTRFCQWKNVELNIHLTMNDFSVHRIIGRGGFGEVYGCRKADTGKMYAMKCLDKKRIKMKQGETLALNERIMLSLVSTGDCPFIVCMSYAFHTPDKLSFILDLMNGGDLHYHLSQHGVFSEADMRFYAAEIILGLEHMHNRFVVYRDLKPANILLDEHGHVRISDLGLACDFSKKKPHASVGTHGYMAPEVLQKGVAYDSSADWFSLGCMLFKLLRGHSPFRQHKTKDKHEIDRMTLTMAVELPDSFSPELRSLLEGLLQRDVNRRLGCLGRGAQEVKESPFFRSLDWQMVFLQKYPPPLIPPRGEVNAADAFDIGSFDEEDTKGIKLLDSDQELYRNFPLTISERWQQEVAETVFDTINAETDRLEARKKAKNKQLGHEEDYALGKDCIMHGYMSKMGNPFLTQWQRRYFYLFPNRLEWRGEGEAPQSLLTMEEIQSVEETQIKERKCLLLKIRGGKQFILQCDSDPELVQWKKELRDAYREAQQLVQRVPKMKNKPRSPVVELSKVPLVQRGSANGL
Rtt109 HAT inh: C. albicans Rtt109 histone acetyltransferase inhibition | Q5AAJ8 | purified Rtt109/Vps75, ThioGlo CoA-SH fluorescence, 4 h | 0.16% of 330,000 active | inhibition, % at 34.9 µM | AID 540336;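 active means inhibition of at least 50% in every replicate; inconclusive means best replicate reaches 50% inhibition but some replicates fall short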
Efflux pump inh: blocks antifungal efflux pumps in multiplex yeast assay; S. cerevisiae Candida pump triplex, Nile Red efflux; inhibition, % at 10 µM; 0.44% of 330,000 active; AID 485275;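 active means plate passing quality check with inhibition over a set limit, or well fluorescence over plate mean plus 4 SD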;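 further: Nile Red retained in pooled yeast measured as flow cytometry median fluorescence; 0% = buffer negative control and 100% = Enniatin B positive control; higher means more Nile Red kept so more efflux inhibition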
ALR inh: inhibitors of human sulfhydryl oxidase ALR; 3.8% of 290,000 active; purified ALR, DTT oxidation, H2O2 HRP-luminol luminescence; inhibition, % (no concentration beside the values);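 active means mean replicate inhibition above about 79%, with every replicate also reaching it, limit read from the data; inconclusive means only one of the two criteria met; inactive means mean below limit and not every replicate reaching it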
Rce1 inh: yeast Ras-converting enzyme inhibition; calls only; Q03530; yeast membranes, quenched prenylated peptide cleavage fluorescence; 0.27% of 290,000 active;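 active means fall in fluorescence gain of 50% or more versus controls, with final raw signal at or below 3038400; inconclusive means same 50% fall but final raw signal above 3038400; inactive means fall in fluorescence gain under 50%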;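 further: plate controls were neutral control wells for no effect and wells lacking membranes for full effect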
HDAC3 inh: human HDAC3 inhibition; 0.15% of 320,000 active; AID 2718; inhibition, % at 8.3 µM; recombinant HDAC3, fluorogenic peptide/trypsin coupled, fluorescence; O15379; in the data active means inhibition above about 26%, passing the limit was not always enough; inconclusive means no clear call, values can overlap the other calls
* marks the source's active call; other numbers are inactive results; i = inactive; ? = inconclusive; . = no result given; + = active, no number.

SMILES	GRK2 aptamer HTS	Rtt109 HAT inh	Efflux pump inh	ALR inh	Rce1 inh	HDAC3 inh
CCCCc1nnc(NC(=O)CSCc2cc(=O)n3cc(C)sc3n2)s1	0.0	.	0.5	-3.6	i	1.8
Cc1cccc(NC(=O)CN(C2=NC3CS(=O)(=O)CC3S2)c2ccccc2F)c1 (stereo not drawn)	0.0	-19.6	0.2	98.6*	i	-1.2
O=C(O)c1ccc(-c2nnn(Cc3cccc(C(F)(F)F)c3)n2)cc1	1.0	1.2	-0.1	-0.3	i	-4.8
Cc1ccc(C(=O)NCC(=O)Nc2ccncc2)s1	0.0	-4.2	1.2	1.3	i	-4.8
CCCCOc1ccc(-c2c(C(=O)Nc3ccccc3)c(C)[nH]c(=S)c2C#N)cc1	2.0	-4.2	0.0	12.1	i	6.8
Cc1ccc2c(nc3s/c(=C/c4cccs4)c(=O)n32)c1C	.	16.7	.	.	.	.
CSc1ccc(S(=O)(=O)NCC(=O)OCC(=O)N2CCC(C)CC2)cc1[N+](=O)[O-]	5.0	3.7	-0.2	-38.9	.	-4.5
Cc1cc(NS(=O)(=O)c2ccc(NC(=O)CSc3nc4ncc(Cl)cc4[nH]3)cc2)nc(C)n1	0.0	2.6	-0.1	99.5*	i	5.4
Cc1oc(C(C)(C)C)cc1C(N)=O	0.0	-10.3	-0.1	4.4	i	13.0
N=C(N)SCc1cn2ccccc2n1	1.0	-14.8	-0.4	97.6*	i	2.0
COc1ccc(-c2cc(C(F)(F)F)nc(SCC(=O)NCc3ccco3)n2)cc1OC	0.0	5.8	-0.3	0.1	i	-1.5
O=C(O)CCc1nnc(SCC(=O)Nc2cccc(C(F)(F)F)c2)[nH]c1=O	0.0	3.4	0.0	99.1*	.	1.4
Cc1cc(NS(=O)(=O)c2ccc(NC(=O)CSc3nc4ncccc4[nH]3)cc2)nc(C)n1	0.0	-5.3	-0.1	98.9*	i	-10.9
CN(C)c1ccc(NC(=O)CCN2C(=O)c3cccc([N+](=O)[O-])c3C2=O)cc1	3.0	3.4	0.4	99.7*	i	-7.6
COc1ccccc1NC(=O)c1coc(=O)c(Br)c1	0.0	-11.4	-0.1	-4.9	i	.
C=CCNC(=O)c1onc(CSc2cc(C)ccc2C)c1C(=O)O	1.0	-2.8	-0.1	85.7*	i	-3.7
O=C(Oc1cc2oc(=O)cc(-c3ccccc3)c2cc1Cl)C1CCCCC1	3.0	-64.2	-0.1	98.5*	i	-19.0
Cc1nc(C(=O)N/N=C/c2[nH]ncc2Br)cs1	1.0	0.3	0.3	.	i	-4.1
COc1ccc(N2CCN(C(=O)CCCC(=O)c3ccccc3)CC2)cc1	6.0	-0.4	0.2	46.6	i	1.6
CCN(CC)c1ccc(/C=N/NC(=O)CC(C)C)cc1	2.0	-3.1	0.1	98.9*	i	-4.1
CCCn1nc([N+](=O)[O-])c(C(C#N)c2nc3ccccc3s2)c(Cl)c1=O (stereo not drawn)	1.0	14.5	-0.1	96.8*	i	5.4
CCc1nnc(NC(=O)CSc2ncnc3c2oc2ccccc23)s1	0.0	2.0	-0.1	14.3	i	0.7
CCCCNC(=O)C1CCN(S(=O)(=O)N2CCCCCC2)CC1	0.0	1.8	0.1	11.5	i	1.3
O=C(O)c1cccc(N2C(=O)CSC2=S)c1	0.0	2.5	-0.1	79.1*	i	-0.3
Cc1cc(C(=O)CSc2cccc[n+]2[O-])c(C)n1-c1ccccc1	5.0	-10.1	-0.1	-14.8	i	8.6
SMILES	GRK2 aptamer HTS	Rtt109 HAT inh	Efflux pump inh	ALR inh	Rce1 inh	HDAC3 inh
CCCOC(=O)c1ccc(O)c(OC)c1	0.0	-6.5	-0.2	-0.9	i	0.3
Cc1ccc(C(=O)N2CCN=C2SCc2ccc([N+](=O)[O-])cc2)cc1	0.0	-3.9	-0.1	98.7*	i	6.1
CCCCCc1cc(=O)oc2c(C(CCN3CCCC(C)C3)c3cc(OC)c(OC)c(OC)c3)c(OC)cc(OC)c12 (stereo not drawn)	1.0	23.2	0.8	-61.0	i	15.5
Cc1c(C(=O)NNC(=S)NCc2ccc(Cl)cc2)oc2ccccc12	0.0	0.9	-0.3	-6.4	i	-17.5
CCN(CC)S(=O)(=O)c1ccc(Cl)c(NC(=O)COc2ccc3c(C)cc(=O)oc3c2)c1	100.0*	12.3	0.0	-43.1	i	3.5
Cc1cccc(Nc2c(F)c(F)c(F)c(F)c2C(=O)O)c1	4.0	8.2	0.2	13.5	i	-0.9
CN1c2ccccc2C(O)=C(C(=S)Nc2ccc(F)c(Cl)c2)S1(=O)=O	1.0	12.0	-0.1	96.5*	i	2.0
COc1ccc(NC(=O)CN(C)C(=O)CSc2nc3ccccc3s2)cc1	2.0	-0.1	0.0	97.9*	i	2.9
N#Cc1cnn(-c2ccccc2)c1NC(=O)CN1CCN(c2ccccc2)CC1	0.0	.	-0.2	96.5*	i	-14.5
Cc1oc(-c2cccc(Cl)c2)nc1CS(=O)(=O)CC(=O)NCCCN1CCOCC1	0.0	-3.9	0.0	47.5	i	-10.1
O=C(CNC(=O)c1ccco1)NCc1ccc2c(c1)OCO2	1.0	-5.0	0.0	-7.8	.	1.2
CCN(CC)CCCNC(=O)c1cc2c(-c3ccc(Cl)cc3)nn(C)c2s1	0.0	7.9	-0.2	93.9*	?	-80.7
Cc1ccc(-c2nc(CSc3nc4ccccc4c(=O)n3C)cs2)cc1	2.0	-7.6	0.0	97.8*	i	-4.6
Cc1c(CCC(=O)N[C@@H](C)C(=O)O)c(=O)oc2c(C)c3oc4c(c3cc12)CCCC4	0.0	9.7	0.0	97.4*	i	-7.4
CC(C(=O)Nc1ccccc1)N(C)CCOc1ccc(Br)cc1 (stereo not drawn)	0.0	2.8	-0.2	0.0	i	-0.3
COc1ccc(S(=O)(=O)n2nc(OC(=O)c3ccco3)cc2N)cc1	4.0	5.2	-0.1	97.2*	i	71.2*
O=C(O)CCN1C(=O)CC(N2C(=O)/C(=C/c3ccc(Cl)cc3)SC2=S)C1=O (stereo not drawn)	7.0	?	0.0	98.4*	i	5.1
Nc1ccc(-c2nc3ccc(N)cc3o2)cc1	0.0	1.8	0.0	99.9*	?	-293.3
O=C(Nc1ccc(S(=O)(=O)N2CCCCC2)cc1)C1CC(=O)N(c2ccccc2)C1 (stereo not drawn)	1.0	2.9	-0.2	-7.2	i	-2.6
COc1ccccc1C(NC(C)=O)c1c(O)ccc2ccc(O)cc12 (stereo not drawn)	3.0	-5.3	-0.1	94.5*	i	-7.2
Cc1cc(C)c(NC(=O)CS(=O)CC(=O)N2CCN(c3cccc(C)c3C)CC2)c(C)c1 (stereo not drawn)	2.0	2.2	0.1	-1.7	i	-3.2
O=C1CSC(=S)N1/N=C/c1ccc(O)c(O)c1O	4.0	196.5*	-0.1	.	i	5.5
COc1ccc(/C(C)=N/NC(=O)CNC(=O)c2cccnc2)c(OC)c1	2.0	-13.6	-0.1	-19.5	i	-8.0
Cc1nn(C)cc1S(=O)(=O)Nc1ccc(C(F)(F)F)cc1	1.0	-1.4	-0.7	-0.9	i	0.8
COC(=O)/C=C1/S/C(=N/NC(=O)c2ccccc2OC)NC1=O	4.0	4.5	0.0	96.6*	i	3.9
O=C(Cc1ccc(NC(=O)C2CCCN(C(=O)C3CC3)C2)cc1)Nc1ccc(C(=O)N2CCOCC2)cc1 (stereo not drawn)	.	-13.4	.	.	.	.
COc1ccc(S(=O)(=O)n2nc(OC(=O)c3ccccc3)cc2N)cc1	5.0	-2.0	-0.2	.	i	53.9*
CCOc1ccc(NC(=O)N(CCN2CCOCC2)Cc2ccc3c(c2)CCCN3CC)cc1	0.0	-6.3	0.1	99.5*	i	-5.4
CC(C)CSC1=NSC2=NC(=O)/C(=C\c3coc4ccccc4c3=O)C(=N)N12	3.0	2.8	0.0	71.6	i	9.5
